Records with an inconclusive call do not appear. Values without a mark were called inactive. Calls of active or inactive are those of the source. Calls come from the whole dose curve; as a rule, active = well fitted cell-killing curve with a large enough effect; inconclusive = small, poorly fitted or top-dose-only effect, or effect the other way; inactive = no such curve, though single readings can be large or run the other way.

In general, viability refers to a read-out of living cells in per cent, often relative to untreated cells.
Potency is the fitted concentration of half-maximal effect.

The nature of the assay: Quantitative High-Throughput drug screen in 47 multiple myeloma cell lines against the NCATS MIPE library collection: SKMM1_PLB cell viability assay (AID 1919863). For viability: series mostly up to about 46 µM. Note: nearly all actives have a fitted effect of over 35% in size. The settings on record: SKMM1 myeloma viability, CellTiter-Glo ATP, 48 h; viability: hits give low values. From the text: PI: Beverly A. Mock Ph.D.
Laboratory of Cancer Biology and Genetics,
Center for Cancer Research, National Cancer Institute,
National Institute of Health, Bethesda, Maryland
Drug resistance and disease progression are common in multiple myeloma (MM) patients, underscoring the need for new therapeutic combinations. […] We hypothesized that effective combinations would reduce MYC expression and enhance p16 activity. […] These preclinical data identify potentially useful drug combinations for evaluation in drug-resistant MM and reveal potential mechanisms of combined drug sensitivity.
Described herein is the primary MIPE qHTS used to cherrypick compounds. Validated compounds were then further tested for potential synergistic activiy.
[1] Peat TJ, Gaikwad SM, Dubois W, Gyabaah-Kessie N, Zhang S, Gorjifard S, Phyo Z, Andres M, Hughitt VK, Simpson RM, Miller MA, Girvin AT, Taylor A, Williams D, D'Antonio N, Zhang Y, Rajagopalan A, Flietner E, Wilson K, Zhang X, Shinn P, Klumpp-Thomas C, McKnight C, Itkin Z, Chen L, Kazandijian D, Zhang J, Michalowski AM, Simmons JK, Keats J, Thomas CJ, Mock BA. Drug combinations identified by high-throughput screening promote cell cycle transition and upregulate Smad pathways in myeloma. Cancer Lett. 2023 Aug 1;568:216284. doi: 10.1016/j.canlet.2023.216284. Epub 2023 Jun 24. PMID: 37356470; PMCID: PMC10408729.
SEQUENCE No. (e.g., 1, 2, 3, etc.); […] (e.g., Cells, Incubation, Reagent, etc.); VALUE and DESCRIPTION.
1; Cells; 5 uL; white, solid bottom 1536-well Greiner assay plate.
2; Compounds; 23 nL; Kalypsis pin tool (Wako USA) equipped with a 1536-well pin head to transfer to the assay plates.
3; Incubation; 48 hours; 37C incubation.
4; Reagent;5uL; CellTiter Glo (Promega).
5; Detector; 425V; Luminescence; Viewlux PerkinElmer.
NOTES (numbers refer to Sequence numbers above)
1. The cell-based screening methods employed in this study were like those previously published. Briefly, the corresponding myeloma cell lines were screened in 1,536-well plates with 500 cells, 5-uL per well for inhibition of cell viability (assessed by measuring ATP levels with CellTiterGlo).
2. NCATS MIPE 4.0 library of approved and investigational drugs were added using the Kalypsis pin tool. Wells treated with DMSO only for 100% viability and media only for 0% viability were used as controls.
3. The assay plates were covered and incubated for 48 hours in a 37C, 5% CO2 incubator with controlled humidity.
4. After 48 hours, CellTilter-GloTM luminescent substrate mix (Promega) reagent was added to the assay plate and plates we incubated for 5 min at room temperature.
5. Signal was measured as median relative luminescence units on a ViewLux (PerkinElmer) multiplate reader.
[1] Heske CM, Davis MI, Baumgart JT, Wilson K, Gormally MV, Chen L, Zhang X, Ceribelli M, Duveau DY, Guha R, Ferrer M, Arnaldez FI, Ji J, Tran HL, Zhang Y, Mendoza A, Helman LJ, Thomas CJ. Matrix Screen Identifies Synergistic Combination of PARP Inhibitors and Nicotinamide Phosphoribosyltransferase (NAMPT) Inhibitors in Ewing Sarcoma. Clin Cancer Res. 2017 Dec 1;23(23):7301-7311. doi: 10.1158/1078-0432.CCR-17-1121. Epub 2017 Sep 12. PMID: 28899971; PMCID: PMC6636827.
A general note: Cellular ATP, detected with luciferase, serves as a proxy for viable cell number.
In the case of `CC(C)NCC(O)c1ccc(O)c(O)c1` (stereo not given), the Potency is 16.6 µM (active).

On to `CCOC(=O)C(C)(C)Oc1ccc(Cl)cc1`, for which the viability is 104%.

Consider `NC(CO)C(=O)NNCc1ccc(O)c(O)c1O` (stereo not given), for which the Potency is 11.8 µM (active).

As for `O=C1N(c2ccccc2)c2ccccc2C1(Cc1ccncc1)Cc1ccncc1`, the viability was 122%.

Consider `CS(=O)(=O)CCNCc1ccc(-c2ccc3ncnc(Nc4ccc(OCc5cccc(F)c5)c(Cl)c4)c3c2)o1`, for which the Potency is 23.5 µM (active).

As for `COc1ccc2[nH]cc(CCNC(C)=O)c2c1`, the viability was 123%.

As to `CNCCCC12CCC(c3ccccc31)c1ccccc12`, the Potency was 18.7 µM (active).

In the case of `NC12CC3CC(CC(C3)C1)C2`, the viability is 134%.

For `Nc1ccn([C@H]2CC[C@@H](CO)O2)c(=O)n1`, the viability was 109%.

For `Clc1ccc(C(c2ccccc2Cl)C(Cl)Cl)cc1` (stereo not given), the Potency was 20.9 µM (active).

With `O=C(c1ccc(OCCN2CCCCC2)cc1)c1c(-c2ccc(O)cc2)sc2cc(O)ccc12`, the Potency is 26.4 µM (active).

As for `CC#C[C@]1(O)CC[C@H]2[C@@H]3CCC4=CC(=O)CCC4=C3[C@@H](c3ccc(N(C)C)cc3)C[C@@]21C`, the Potency was 4.18 µM (active).

For `CC1COc2c(N3CCN(C)CC3)c(F)cc3c(=O)c(C(=O)O)cn1c23` (stereo not given), the viability was 135%.

`CN(CCOc1ccc(NS(C)(=O)=O)cc1)CCc1ccc(NS(C)(=O)=O)cc1`: the viability was 109%.

`Cn1cnc2c1c(=O)[nH]c(=O)n2C`: the Potency was 20.9 µM (active).

Turning to `CN(Cc1cnc2nc(N)nc(N)c2n1)c1ccc(C(=O)N[C@@H](CCC(=O)O)C(=O)O)cc1`, the Potency was 5.9 µM (active).

For `Cn1c(=O)c2[nH]cnc2n(C)c1=O`, the viability is 104%.

As to `O=c1[nH]cc(F)c(=O)[nH]1`, the Potency is 13.2 µM (active).

With `CN1CCC(=C2c3ccccc3CC(=O)c3sccc32)CC1`, the viability was 102%.

As to `CN1C(C(=O)Nc2ccccn2)=C(O)c2ccccc2S1(=O)=O`, the viability is 103%.

Turning to `Nc1nc2c(ncn2COC(CO)CO)c(=O)[nH]1`, the Potency is 20.9 µM (active).

In the case of `COc1ccc2c(c1)c(CC(=O)O)c(C)n2C(=O)c1ccc(Cl)cc1`, the viability was 128%.

Regarding `COc1ccccc1N1CCN(CC(O)COc2cccc3ccccc23)CC1` (stereo not given), the viability is 119%.

On to `CN(C)CCCN1c2ccccc2CCc2ccc(Cl)cc21`, for which the Potency was 14.8 µM (active).

For the compound `COC(=O)Nc1nc2ccc(C(=O)c3cccs3)cc2[nH]1`, the Potency is 0.0017 µM (active).

`O=C(CCCN1CCC(O)(c2ccc(Cl)cc2)CC1)c1ccc(F)cc1`: the viability was 92.3%.

`COc1cc2nc(N3CCN(C(=O)c4ccco4)CC3)nc(N)c2cc1OC`: the Potency is 23.5 µM (active).

Take `CN1CCN(C2=Nc3cc(Cl)ccc3Nc3ccccc32)CC1`: the viability is 114%.

For `CC(C)(C)C(=O)Oc1ccc(S(=O)(=O)Nc2ccccc2C(=O)NCC(=O)O)cc1`, the viability was 142%.

Take `Cc1cn([C@H]2C[C@H](N=[N+]=[N-])[C@@H](CO)O2)c(=O)[nH]c1=O`: the viability was 139%.

In the case of `NC(=O)NO`, the Potency is 10.5 µM (active).

On to `CC(C)(Oc1ccc(C2CC2(Cl)Cl)cc1)C(=O)O` (stereo not given), for which the viability was 131%.

In the case of `O=C(Nc1ccc([N+](=O)[O-])cc1Cl)c1cc(Cl)ccc1O`, the Potency is 1.48 µM (active).

In the case of `Cc1cn([C@H]2C=C[C@@H](CO)O2)c(=O)[nH]c1=O`, the viability was 87.6%.

On to `CN(C)CCOC(c1ccccc1)c1ccccc1`, for which the viability was 119%.

Turning to `O=C1c2c(O)ccc(O)c2C(=O)c2c(NCCNCCO)ccc(NCCNCCO)c21`, the Potency is 2.96 µM (active).

As for `COc1cc2nc(N3CCN(C(=O)C4COc5ccccc5O4)CC3)nc(N)c2cc1OC` (stereo not given), the viability was 137%.

As to `NS(=O)(=O)c1cc2c(cc1Cl)NCNS2(=O)=O`, the viability was 114%.

With `CC[N+](CC)(CC)CCOc1cccc(OCC[N+](CC)(CC)CC)c1OCC[N+](CC)(CC)CC`, the viability is 112%.

Turning to `CCN1CCCC1CNC(=O)c1cc(S(=O)(=O)CC)c(N)cc1OC` (stereo not given), the viability is 121%.

For the origin of these results see PubChem BioAssay (NCATS).
